Screening results: PubChem BioAssay, National Center for Advancing Translational Sciences (NCATS)
HPGD inh: qHTS Assay for Inhibitors of HPGD (15-Hydroxyprostaglandin Dehydrogenase); 15-hydroxyprostaglandin dehydrogenase [NAD(+)] (Homo sapiens), P15428; Potency, µM, actives largely listed as inhibitors; purified HPGD, NADH fluorescence kinetic, PGE2 substrate; actives 4.3% (n = 150,000); AID 894, 2007; active = well fitted inhibition curve with a large enough effect, not every such curve was filed as active; inconclusive = small, poorly fitted or top-dose-only effect, or another doubt; inactive = no such curve, though single readings can be large or run the other way
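20 nM HPGD preincubated 15 min at room temperature with compound in 50 mM Tris-HCl pH 8, 0.01% Tween 20. Started with 1 mM NAD+ and 30 uM prostaglandin E2; NADH fluorescence (360/450 nm) read 5 times over 30-s intervals, last minus first.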
CBFb-RUNX1 inh: qHTS Assay for Compounds Blocking the Interaction Between CBF-beta and RUNX1 for the Treatment of Acute Myeloid Leukemia | Runt-related transcription factor 1 (Homo sapiens) + Core-binding factor subunit beta … | AlphaScreen CBFb-His/RUNX1-biotin binding, biochemical | Potency, µM (titrated, usually from 59.8 µM), hits mostly inhibitors | 230,000 tested, under 10 active | AID 1477, 2009
Target sequence (Q01196 whole entry, looked up): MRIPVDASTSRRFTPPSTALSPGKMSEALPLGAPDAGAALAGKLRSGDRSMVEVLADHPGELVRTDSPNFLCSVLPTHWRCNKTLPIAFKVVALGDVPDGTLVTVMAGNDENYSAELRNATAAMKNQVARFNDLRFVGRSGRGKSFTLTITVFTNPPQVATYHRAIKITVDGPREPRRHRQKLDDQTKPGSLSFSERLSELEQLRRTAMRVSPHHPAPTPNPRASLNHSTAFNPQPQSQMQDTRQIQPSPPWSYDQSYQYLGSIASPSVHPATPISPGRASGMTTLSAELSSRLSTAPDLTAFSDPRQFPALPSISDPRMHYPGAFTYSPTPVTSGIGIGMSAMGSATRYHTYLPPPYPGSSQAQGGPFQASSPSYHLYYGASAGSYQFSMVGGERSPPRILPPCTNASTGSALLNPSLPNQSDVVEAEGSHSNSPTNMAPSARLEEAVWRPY
Target sequence (Q13951 whole entry, looked up): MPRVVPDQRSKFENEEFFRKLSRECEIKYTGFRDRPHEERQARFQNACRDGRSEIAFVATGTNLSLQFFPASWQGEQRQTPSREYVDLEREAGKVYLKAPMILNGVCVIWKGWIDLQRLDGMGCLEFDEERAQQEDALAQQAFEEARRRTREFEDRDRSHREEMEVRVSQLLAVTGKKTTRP
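AlphaScreen binding: CBFb-His and RUNX1-biotin (30 nM each) preincubated 20 min, compound added for 15 min, then nickel and streptavidin beads for 90 min, all at room temperature. Disruption of the interaction by any mechanism counts as activity.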
PNC inhibitor: High Content Assay for Compounds that inhibit the Assembly of the Perinucleolar Compartment | PC3M PTB-GFP, PNC prevalence imaging, 16 h; hits give low values | activity change (PNC), negative = inhibition, % at 10 µM | actives 3.1% (n = 140,000);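 active = readout at or below -70, meaning at least 70% loss of cells showing the perinucleolar compartment, a nuclear body marking cancer cells; inconclusive = readout between -30 and a set limit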
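PC3M cells stably expressing PTB-GFP, 750–1000 cells/well, treated 16 h at 37 °C with compound (23 nl of library stock), in duplicate. After paraformaldehyde fixation and Hoechst stain, imaged at 20x; PNC prevalence scored by image analysis.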
ALDH1A1 inh: qHTS Assay for Inhibitors of Aldehyde Dehydrogenase 1 (ALDH1A1) | AID 1030, 2008 | Aldehyde dehydrogenase 1A1 (Homo sapiens), P00352 | Purified ALDH1A1, NADH fluorescence, propionaldehyde substrate | Potency, µM (series often up to 75.3 µM), usual class: inhibitors | actives 7.3% (n = 220,000); active = well fitted inhibition curve with a large enough effect, not every such curve was filed as active; inconclusive = small, poorly fitted or top-dose-only effect, or another doubt; inactive = no such curve, though single readings can be large or run the other way
HttQ103 aggreg: qHTS Multiplex Assay to Identify Dual Action Probes in a Cell Model of Huntington: Aggregate Formation (GFP). actives 1.1% (n = 220,000). AID 1688, 2009. Potency, µM (series often up to 46.1 µM), usual class: inhibitors. PC12 HttQ103-GFP aggregates, Acumen cytometry, 40 h; note: nearly all actives have a fitted effect of over 60% in size
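Steps: seed 1500 PC12 HTTQ103-GFP cells/well; add tebufenozide, 100 nM final; add compound titration; add ATPLite reagent; quantify GFP aggregates by laser scanning cytometry.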
HTT ATP protect: qHTS Multiplex Assay to Identify Dual Action Probes in a Cell Model of Huntington: Cytoprotection (ATP); PC12 HTT-Q103 induced, cytoprotection, ATP luminescence, 40 h; Potency, µM (highest dose often 56.4 µM), usual class: activators; AID 1471, 2008; actives 0.14% (n = 230,000); note: nearly all actives have a fitted effect of over 45% in size
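Rat PC12, Q103 Htt exon1-GFP fusion, ecdysone promoter; tebufenozide inducer 100 nM final; compound titration; qHTS, 1500 cells/well; ATPlite luminescent read.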
A number is an active result; i = inactive; ? = inconclusive; nt = no result shown; [ ] = dose if it differs, or a comment. Shown are actives, neighbours in structure and some others; about 11% of the full set was active somewhere. Unless noted, calls come from the whole dose curve; as a rule, active = well fitted curve in the direction sought with a large enough effect; inconclusive = small, poorly fitted or top-dose-only effect, or another doubt; inactive = no such curve, though single readings can be large; an effect the other way counts as inactive or inconclusive.

SMILES	HPGD inh	CBFb-RUNX1 inh	PNC inhibitor	ALDH1A1 inh	HttQ103 aggreg	HTT ATP protect
COC(=O)CCCC(=O)Nc1ccc(Cl)c(Cl)c1	i	i	-100.0	i	i	i[10 µM]
Cc1ccc(-c2csc(N3CCC(NS(=O)(=O)c4ccc5c(c4)OCCO5)CC3)n2)cc1	?	i	i	?	6.31µM	?
CC(C)N(c1ccccc1)c1ccc(NC(=O)C2CCCO2)cc1 (centres undefined)	i	i	i	?	i	i[10 µM]
CCOc1cc(NC(=O)C2CCCO2)c(OCC)cc1NC(C)=O (centres undefined)	i	i	-94	?	i	i
S=c1nc(-c2cccc(Cl)c2)[nH][nH]1	nt	i	nt	?	i	i
CCN1C(=O)[C@H]2[C@@H]3[C@H](O)[C@H](O)CC(=O)[C@H]3CC[C@H]2C1=O	nt	i[13.1 µM]	nt	i[13.5 µM]	nt	i[10 µM]
O=S(=O)(NCCc1ccc2c(c1)OCCO2)c1cccs1	i	i	-81	i	i	i[10 µM]
Cc1ccc(N=C2NC(=O)C(CC(=O)NCc3ccccc3)S2)cc1C (centres undefined)	i	i	i	25µM	i	nt
CC(=O)n1cc([C@H]2C=C(C(=O)NCc3ccccc3)O[C@@H](OCc3ccc(CO)cc3)C2)c2ccccc21	nt	i	nt	15.8µM	i[9.22 µM]	i[10 µM]
CC(C)C(=O)N1CCN(c2ccc(NC(=O)c3cccs3)cc2)CC1	i	i	-100	i	i	i[10 µM]
Cc1ccc2nc(NC(=O)COC(=O)c3ccc(Br)o3)sc2c1	i	i	?	?	?	i
COc1ccc([N+](=O)[O-])cc1NC(=O)C(C)OC(=O)/C=C/c1ccco1 (centres undefined)	28µM	i	i	?	?	i[10 µM]
Cc1cc(S(=O)(=O)N(Cc2ccccc2Cl)c2ccc3c(c2)CCC3)ccc1-n1cnnn1	i	i	?	5.01µM	i	i[10 µM]
CC(C)Oc1ccc(NC(=O)Oc2ccccc2)cc1	i	i	i	?	i	i[10 µM]
CCc1nnc(NS(=O)(=O)c2ccc(N=Cc3c(C)[nH]n(-c4ccc(Cl)cc4)c3=O)cc2)s1	?	i	i	?	i	i[10 µM]
COC(=O)[C@@H]1C[C@@H]2CC[C@@H](O)C[C@@H]2N1CC1CCCCC1	i	i	nt	?	nt	i
CC(C)[C@H](NC(=O)OC(C)(C)C)[C@@H](O)CC(=O)C(C)(C)C	nt	i[13.1 µM]	nt	i[13.5 µM]	nt	i[10 µM]
CCCN(CCC)C(=O)CSc1nc2n[nH]c(C)c2c(=N)n1-c1ccc(OCC)cc1	nt	i	?	3.2µM	i	i
NC(Cn1ccc(=O)c(O)c1)C(=O)O (centres undefined)	i	i	nt	i	nt	i
CCCOc1ccc(CSc2nnc(CCC)n2N)cc1	i	i	i	i	i	i
COC(=O)CCC(C)C1CCC2C3C(O)C[C@@H]4CC(O)CC[C@@]4(C)C3CC(O)[C@]12C (some centres undefined)	i	nt	nt	i	nt	nt
CN(C)c1ccc(C(=S)N2CCN(C(=S)Nc3cccc4ccccc34)CC2)cc1	nt	i	nt	16µM	?	i[10 µM]
C(=C\c1ccccc1)/C=N/N1CCN(Cc2ccccc2)CC1	nt	i	nt	i	i	i[10 µM]
CCOC(=O)N1CCN(C(=O)c2ccc3c(=O)n(CC4CCCO4)c(=S)[nH]c3c2)CC1 (centres undefined)	i	i	i	14µM	i	i
CCOC(=O)c1sc(=S)n(CC)c1N	i	i	i	i	i	i
SMILES	HPGD inh	CBFb-RUNX1 inh	PNC inhibitor	ALDH1A1 inh	HttQ103 aggreg	HTT ATP protect
O=C(O)c1ccccc1NS(=O)(=O)c1ccc(F)c(Cl)c1	i	nt	nt	i	nt	nt
O=C(C1CC1)N1CCc2cc(Br)cc(S(=O)(=O)NCc3ccco3)c21	i	i	i	2µM	i	i
CC(=O)[C@@H]1CC[C@@H]2[C@@H]3C[C@H](C)C4=CC(=O)CC[C@@]4(C)[C@H]3[C@H](O)C[C@]21C	i	i	nt	i	i	i
CN(C)CCCNc1cc(O)c2c(c1O)C(=O)c1ccccc1C2=O	i	nt	nt	i[13.5 µM]	nt	i[10 µM]
COC(=O)[C@@]1(Cc2ccccc2)C=C[C@@H](C)N1C(=O)c1ccccc1	i	i	nt	40µM	nt	i
COc1ccc(CN(C(=O)c2ccco2)c2ccccc2)cc1	i	i	i	i	i	i[10 µM]
CCCCNCC	i	i	nt	i	nt	i
O=C(O)CNC(=O)c1ccccc1O	?	nt	nt	i[13.5 µM]	nt	i[10 µM]
CC#CCN1c2ccccc2[C@]23C[C@@H](C(=O)OC)N(S(=O)(=O)c4ccc(OC)cc4)C2=NC(C(=O)OC)=C(C(=O)OC)[C@H]13	i	i[13.1 µM]	nt	i[13.5 µM]	nt	?
O=S(=O)(NCc1ccc(F)cc1)c1ccc2c(c1)OCCO2	i	i	i	i	i	i
Cc1cccc(C)c1NC(=O)C(C)c1ccc(-c2ccccc2)c(F)c1 (centres undefined)	i	i	i	i	18µM	i
CC(C)=CCC/C(C)=C/CO/N=C1/C[C@@H](O)[C@@H](O)[C@@H]2[C@H]3C(=O)N(c4ccc(F)cc4F)C(=O)[C@@H]3CC[C@@H]12	nt	i[13.1 µM]	nt	i[13.5 µM]	nt	i[10 µM]
N#C/C(=C\c1ccc(N2CCCCC2)o1)C(=O)Nc1cccc(Br)c1	i	i	-108.4	?	?	i[10 µM]
Cc1cc(C)c2c(-n3cccc3)c(C(=O)O)sc2n1	i	i	i	22µM	i	i[0.074 µM]
COCCN1CCN(Cc2nc(Cc3ccc(OC)c(OC)c3)no2)CC1	nt	i	nt	i	i[9.22 µM]	i[10 µM]
O=C(C1CCCO1)N1CCN(c2c3c(nc4cc(-c5ccc(F)cc5)nn24)CCC3)CC1 (centres undefined)	?	i	i	22µM	i	i
O=C(CCC1CCCCC1)Nc1c2c(nn1-c1ccc(F)cc1)CS(=O)(=O)C2	i	i	i	10µM	i	i
N#C/C(=C\c1ccccc1)C(=O)Nc1cc(S(=O)(=O)N2CCOCC2)ccc1N1CCCC1	nt	i	i	i	?	0.708µM
S=C(NC1CCCCC1)N1CCOCC1	nt	i	nt	nt	i[9.22 µM]	i[10 µM]
COc1ccc(N2C(=O)CSC23C(=O)N2CCCc4cccc3c42)cc1 (centres undefined)	i	i	i	11.2µM	i	i[0.074 µM]
CC1C/C(=C/c2cccn2C)C(=O)/C(=C/c2cccn2C)C1 (centres undefined)	i	?	i	3.5µM	i	i
C/C(=N/OCO/N=C(\C)c1ccccc1)c1ccccc1	i	i	i	i	?	i[10 µM]
Cc1cc(=O)c2cc3nc(-c4cccnc4)oc3c(Br)c2o1	nt	i	nt	i	i[9.22 µM]	i[10 µM]
